This note sets out measurements from PubChem BioAssay (EPA / NIEHS).

As usually defined, the AC50 is the midpoint of the concentration-response curve, whichever way the signal moves.

The target in test [1] is human Thyroid Receptor alpha (THRa1), THRA (gene 7067) (UniProt P10827). The experiment in a line: ATG_THRa1_TRANS: Attagene TRANS-FACTORIAL HepG2 Assay for human Thyroid Receptor alpha (THRa1) (AID 2283014; active = hit-call score of the fitted dose curve at least 0.9, where 1 is the maximum). An outline of the steps:
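HepG2 cells transiently transfected with multiplexed GAL4-UAS reporter units for exogenous chimeric THRa1-Gal4; reporter mRNA measured 24 h after dosing by RT-PCR, 6-FAM labelling, HpaI digestion and capillary electrophoresis. Gain-of-signal fitted versus DMSO baseline.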

Read-out in test [2]: E-selectin (Homo sapiens) (UniProt P16581)
Description: BSK_3C_Eselectin: BioMAP Diversity Plus: 3C Assay for Eselectin Biomarker Activity (AID 2283015).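 For outcome: cell surface E-selectin protein quantified by ELISA 24 h after dosing.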 As to conditions: primary human endothelial cells (HUVEC); actives raise or lower the signal. An outline of the steps: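 Primary human umbilical vein endothelial cells (3C system) were dosed with chemical and cell-surface E-selectin measured by ELISA 24 h later. Bidirectional curve fitting used DMSO as negative control and baseline.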

Read-out in test [3]: Interleukin-1 alpha (IL1a), IL1A (gene 3552)
Description: BSK_BE3C_IL1a: BioMAP Diversity Plus: BE3C Assay for Interleukin-1 alpha (IL1a) Biomarker Activity (AID 2283016). As to conditions: primary human bronchial epithelial cells; actives raise or lower the signal. Put shortly:
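IL-1a measured by ELISA after 24 h treatment of human primary bronchial epithelial cells, with gain or loss of signal fitted versus DMSO. Parallel cultures stained with SRB gauge overt cytotoxicity.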

Read-out in test [4]: Monocyte Chemoattractant Protein-1 (MCP1), CCL2 (gene 6347)
The experiment in a line: BSK_3C_MCP1: BioMAP Diversity Plus: 3C Assay for Monocyte Chemoattractant Protein-1 (MCP1) Biomarker Activity (AID 2283017). The following applies: primary human endothelial cells (HUVEC); actives raise or lower the signal. An outline of the steps: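 Primary human umbilical vein endothelial cells (3C system) were exposed to test chemical for 24 h, after which MCP-1 was quantified by ELISA. Activity was fitted bidirectionally against DMSO as negative control and baseline.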

Read-out in test [5]: Monocyte Chemoattractant Protein-1 (MCP1), CCL2 (gene 6347)
Description: BSK_4H_MCP1: BioMAP Diversity Plus: 4H Assay for Monocyte Chemoattractant Protein-1 (MCP1) Biomarker Activity (AID 2283018). As to conditions: primary human endothelial cells (HUVEC); actives raise or lower the signal. Put shortly:
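ELISA of MCP-1 (CCL2) 24 h after chemical dosing of HUVEC in the BioMAP 4H system. Gain or loss versus DMSO fitted; parallel SRB staining (560 nm) tracked overt cytotoxicity.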

Read-out in test [6]: Human Leukocyte Antigen - DR isotype (HLADR), HLA-DRA (gene 3122)
Description: BSK_3C_HLADR: BioMAP Diversity Plus: 3C Assay for Human Leukocyte Antigen - DR isotype (HLADR) Biomarker Activity (AID 2283019). As to conditions: primary human endothelial cells (HUVEC); actives raise or lower the signal. An outline of the steps: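 Primary human umbilical vein endothelial cells (3C system) were dosed with compound and cell-surface HLA-DR was quantified by ELISA at 24 h. Activity was fitted bidirectionally against DMSO as negative control and baseline.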

Read-out in test [7]: Interleukin-8 (IL8), CXCL8 (gene 3576)
The experiment in a line: BSK_3C_IL8: BioMAP Diversity Plus: 3C Assay for Interleukin-8 (IL8) Biomarker Activity (AID 2283020). As to conditions: primary human endothelial cells (HUVEC); actives raise or lower the signal. Put shortly: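 IL-8 was measured by ELISA in HUVEC cultures 24 h after chemical dosing, with gain or loss of signal fitted relative to DMSO. Parallel SRB total-protein staining tracked overt cytotoxicity.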

Read-out in test [8]: Monokine induced gamma interferon (MIG), CXCL9 (gene 4283)
Description: BSK_3C_MIG: BioMAP Diversity Plus: 3C Assay for Monokine induced gamma interferon (MIG) Biomarker Activity (AID 2283021).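 For AC50: MIG protein level measured by immunoassay in the treated endothelial cultures.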 The following applies: primary human endothelial cells (HUVEC); actives raise or lower the signal. An outline of the steps: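 ELISA measurement of MIG in human umbilical vein endothelial cells 24 h after treatment. Cytotoxicity tracked by SRB staining in parallel cultures; gain or loss of signal fitted relative to DMSO.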

The target in test [9] is human Vitamin D Receptor (VDR), VDR (gene 7421) (UniProt P11473). Description: ATG_VDR_TRANS: Attagene TRANS-FACTORIAL HepG2 Assay for human Vitamin D Receptor (VDR) (AID 2283022; active = hit-call score of the fitted dose curve at least 0.9, where 1 is the maximum). An outline of the steps:
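HepG2 cells were transiently transfected with multiple GAL4-UAS reporter units, so signal reflects exogenous chimeric receptor-Gal4 activity. After 24 h compound exposure, reporter mRNA was measured by RT-PCR, fluorescent labelling and capillary electrophoresis, fitted for gain of signal versus DMSO.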

Test [10] in a line: BSK_3C_SRB: Viability Assessment in the BioMAP Diversity Plus: 3C Assay (AID 2283023).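 Note: fitted both ways against DMSO so a hit may be signal rise or drop.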 The following applies: primary human endothelial cells (HUVEC). Put shortly:
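Primary human umbilical vein endothelial cells in the 3C system were read 24 h after compound dosing. Total protein was stained with 0.1% sulforhodamine B after 10% TCA fixation and read at 560 nm, with bidirectional fitting against DMSO as baseline.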

Read-out in test [11]: Matrix Metallopeptidase 1 (MMP1), MMP1 (gene 4312)
Description: BSK_BE3C_MMP1: BioMAP Diversity Plus: BE3C Assay for Matrix Metallopeptidase 1 (MMP1) Biomarker Activity (AID 2283024). As to conditions: primary human bronchial epithelial cells; actives raise or lower the signal. An outline of the steps:
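ELISA measurement of MMP-1 after 24 h compound exposure of primary human bronchial epithelial cells. Changes in either direction fitted relative to DMSO; parallel SRB staining checked overt cytotoxicity.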

The nature of test [12]: BSK_3C_Vis: BioMAP Diversity Plus: 3C Assay for Morphology Visualization (AID 2283025).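 For AC50: light microscopy image of cell morphology used as background control.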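 Note: fitted both ways so gain or loss versus DMSO counts.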 As to conditions: primary human endothelial cells (HUVEC). Put shortly:
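Light-microscopy visualization of HUVEC cultures at 24 h post-treatment, with DMSO as baseline for bidirectional fitting.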

Read-out in test [13]: Pselectin, SELP (gene 6403)
Description: BSK_4H_Pselectin: BioMAP Diversity Plus: 4H Assay for Pselectin Biomarker Activity (AID 2283026). As to conditions: primary human endothelial cells (HUVEC); actives raise or lower the signal. Put shortly:
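ELISA of surface P-selectin on HUVEC, 24 h after dosing, with parallel SRB staining (0.1% after 10% TCA fixation, 560 nm) for overt cytotoxicity. Activity fitted in both directions relative to DMSO.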

Test [14] is described as follows: BSK_4H_SRB: Viability Assessment in the BioMAP Diversity Plus: 4H Assay (AID 2283027).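 For AC50: curves fitted both ways versus DMSO so AC50 may be loss or gain.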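 Note: cells exposed to compound for 24 h before staining.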 The following applies: primary human endothelial cells (HUVEC). Put shortly:
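Cytotoxicity read-out in primary human endothelial cells: after 24 h compound exposure, cells were TCA-fixed (10%), stained with 0.1% SRB and absorbance taken at 560 nm. Values fitted in both directions relative to DMSO.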

Test [15] is described as follows: BSK_BE3C_SRB: Viability Assessment in the BioMAP Diversity Plus: BE3C Assay (AID 2283028).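 For AC50: fitted both ways so AC50 may mark signal gain or loss versus DMSO.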 As to conditions: primary human bronchial epithelial cells. Put shortly: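 Human primary bronchial epithelial cells were exposed to test chemicals for 24 h. Total protein in parallel cultures was then measured by staining with 0.1% sulforhodamine B after 10% TCA fixation, with absorbance read at 560 nm. Activity was fitted bidirectionally against DMSO.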

Read-out in test [16]: Urokinase-type plasminogen activator receptor (uPAR), PLAUR (gene 5329)
The experiment in a line: BSK_4H_uPAR: BioMAP Diversity Plus: 4H Assay for Urokinase-type plasminogen activator receptor (uPAR) Biomarker Activity (AID 2283030). The following applies: primary human endothelial cells (HUVEC); actives raise or lower the signal. An outline of the steps:
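Primary human umbilical vein endothelial cells were exposed to chemical for 24 h before cell-surface uPAR was quantified by ELISA. Activity was fitted bidirectionally against the DMSO negative control baseline.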

Read-out in test [17]: Vascular endothelial growth factor receptor 2 (Homo sapiens) (UniProt P35968)
Description: BSK_4H_VEGFRII: BioMAP Diversity Plus: 4H Assay for Vascular endothelial growth factor receptor 2 (VEGFR2) Biomarker Activity (AID 2283031). The following applies: primary human endothelial cells (HUVEC); actives raise or lower the signal. An outline of the steps:
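Primary human umbilical vein endothelial cells in the BioMAP 4H system were dosed with test chemical, and 24 h later VEGFRII was measured by ELISA. Activity was fitted bidirectionally against DMSO as negative control and baseline.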

Read-out in test [18]: Human Leukocyte Antigen - DR isotype (HLADR), HLA-DRA (gene 3122)
The experiment in a line: BSK_BE3C_HLADR: BioMAP Diversity Plus: BE3C Assay for Human Leukocyte Antigen - DR isotype (HLADR) Biomarker Activity (AID 2283032). As to conditions: primary human bronchial epithelial cells; actives raise or lower the signal. An outline of the steps:
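Cell-surface HLA-DR ELISA readout at 24 h after dosing in the BE3C primary human lung bronchial epithelial system; gain or loss of signal against DMSO, with parallel sulforhodamine B staining of total protein for overt cytotoxicity.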

For test [19], the target named is human Retinoid X Receptor beta (RXRb), RXRB (gene 6257) (UniProt P28702). Description: ATG_RXRb_TRANS: Attagene TRANS-FACTORIAL HepG2 Assay for human Retinoid X Receptor beta (RXRb) (AID 2283013; active = hit-call score of the fitted dose curve at least 0.9, where 1 is the maximum). An outline of the steps: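 Readout is reporter transcript induction after 24 h dosing. It is measured by RT-PCR of total RNA followed by fluorescent capillary electrophoresis. HepG2 liver cells carry transfected multiple reporter units driven by an exogenous RXRb-Gal4 fusion; activity is relative to DMSO.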

Read-out in test [20]: Thrombomodulin, THBD (gene 7056)
Description: BSK_3C_Thrombomodulin: BioMAP Diversity Plus: 3C Assay for Thrombomodulin Biomarker Activity (AID 2283029). The following applies: primary human endothelial cells (HUVEC); actives raise or lower the signal. Put shortly:
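ELISA measurement of thrombomodulin on HUVEC surface 24 h after chemical dosing; activity fitted in both directions relative to DMSO vehicle.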

Records with an inconclusive call do not appear. Calls of active or inactive are those of the source. Rule for the calls, unless noted: active = hit-call score of the fitted dose curve at least 0.9, where 1 is the maximum; inactive = score below 0.9.

Chain of human Retinoid X Receptor beta (RXRb), RXRB (gene 6257) (P28702 whole entry, looked up, the tested form may be a part): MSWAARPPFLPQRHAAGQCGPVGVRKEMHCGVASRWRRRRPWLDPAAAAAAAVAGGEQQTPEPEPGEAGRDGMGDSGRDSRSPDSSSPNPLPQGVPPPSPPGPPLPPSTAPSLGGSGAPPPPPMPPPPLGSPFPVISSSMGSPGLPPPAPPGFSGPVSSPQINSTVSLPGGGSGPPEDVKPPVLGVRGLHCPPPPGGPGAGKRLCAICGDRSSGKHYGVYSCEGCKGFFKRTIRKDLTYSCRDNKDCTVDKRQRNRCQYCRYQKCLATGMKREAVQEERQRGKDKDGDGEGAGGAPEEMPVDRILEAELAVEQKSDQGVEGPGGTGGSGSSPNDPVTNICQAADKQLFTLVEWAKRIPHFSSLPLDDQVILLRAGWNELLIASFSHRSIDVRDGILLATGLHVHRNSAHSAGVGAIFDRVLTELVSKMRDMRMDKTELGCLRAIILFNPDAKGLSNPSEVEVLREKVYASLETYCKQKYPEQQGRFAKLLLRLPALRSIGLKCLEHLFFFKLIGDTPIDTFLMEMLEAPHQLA
Chain of human Vitamin D Receptor (VDR), VDR (gene 7421) (P11473 whole entry, looked up, the tested form may be a part): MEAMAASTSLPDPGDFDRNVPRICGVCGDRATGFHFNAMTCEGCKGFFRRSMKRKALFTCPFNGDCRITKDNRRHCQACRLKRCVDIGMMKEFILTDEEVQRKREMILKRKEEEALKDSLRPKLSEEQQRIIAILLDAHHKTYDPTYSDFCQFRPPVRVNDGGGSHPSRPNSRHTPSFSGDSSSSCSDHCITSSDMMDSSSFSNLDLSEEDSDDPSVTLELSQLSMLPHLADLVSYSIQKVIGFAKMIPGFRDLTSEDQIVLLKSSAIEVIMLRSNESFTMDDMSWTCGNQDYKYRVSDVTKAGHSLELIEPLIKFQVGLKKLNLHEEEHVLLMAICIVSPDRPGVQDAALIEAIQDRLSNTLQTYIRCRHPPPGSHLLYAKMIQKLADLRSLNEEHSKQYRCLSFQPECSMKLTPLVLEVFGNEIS
Chain of human Thyroid Receptor alpha (THRa1), THRA (gene 7067) (P10827 whole entry, looked up, the tested form may be a part): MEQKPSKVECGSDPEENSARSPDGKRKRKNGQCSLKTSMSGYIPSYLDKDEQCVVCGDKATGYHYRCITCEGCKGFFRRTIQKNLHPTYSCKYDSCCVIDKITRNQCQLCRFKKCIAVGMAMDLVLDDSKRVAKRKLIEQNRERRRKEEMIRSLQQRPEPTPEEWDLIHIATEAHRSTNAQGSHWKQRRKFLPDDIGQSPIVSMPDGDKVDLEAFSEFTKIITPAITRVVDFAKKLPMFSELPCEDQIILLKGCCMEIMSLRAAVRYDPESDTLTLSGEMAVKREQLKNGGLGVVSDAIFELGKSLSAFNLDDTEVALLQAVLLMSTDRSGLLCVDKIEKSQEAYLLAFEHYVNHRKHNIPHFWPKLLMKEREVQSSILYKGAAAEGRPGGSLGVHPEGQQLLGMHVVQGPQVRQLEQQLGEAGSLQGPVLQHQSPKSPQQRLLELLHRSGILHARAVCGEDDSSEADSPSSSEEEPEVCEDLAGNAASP
Chain of E-selectin (Homo sapiens) (P16581 whole entry, looked up): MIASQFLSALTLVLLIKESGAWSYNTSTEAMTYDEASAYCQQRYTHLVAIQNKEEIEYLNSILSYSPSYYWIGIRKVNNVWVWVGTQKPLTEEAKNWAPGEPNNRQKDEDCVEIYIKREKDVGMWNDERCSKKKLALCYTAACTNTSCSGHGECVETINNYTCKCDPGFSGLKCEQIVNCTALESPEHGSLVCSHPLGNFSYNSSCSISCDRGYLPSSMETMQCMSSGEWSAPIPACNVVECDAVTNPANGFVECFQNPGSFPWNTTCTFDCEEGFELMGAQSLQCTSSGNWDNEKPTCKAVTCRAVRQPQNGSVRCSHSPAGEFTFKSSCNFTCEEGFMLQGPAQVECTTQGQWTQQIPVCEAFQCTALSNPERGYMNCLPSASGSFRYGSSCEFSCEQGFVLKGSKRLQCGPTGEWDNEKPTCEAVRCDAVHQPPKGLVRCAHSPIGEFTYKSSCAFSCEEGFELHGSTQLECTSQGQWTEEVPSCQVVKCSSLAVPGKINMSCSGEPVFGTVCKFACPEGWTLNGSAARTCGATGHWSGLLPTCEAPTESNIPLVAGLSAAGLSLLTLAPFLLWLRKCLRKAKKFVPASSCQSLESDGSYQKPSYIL

In the case of `Oc1cccc2cccnc12`, the result in [1], in test [4], in test [5], in test [7], in test [8] and in test [9] was inactive. In addition, the outcome in [10], in test [12], in [14], in test [16] and in test [17] was inactive. In addition, the AC50 in test [2] was 20 µM (active); in [3], 5.35 µM (active); in [6], 4.97 µM (active); in test [11] it was 2.73 µM (active); in test [13], 5.54 µM (active); in [15], 4.3 µM (active). For the same compound, the AC50 in test [18] is 3.53 µM (active).

As to `ClCC(Cl)CCl`, the outcome in test [19], in test [2], in test [3], in [4], in test [5] and in test [6] was inactive. Moreover, the outcome in test [7], in [8], in test [9], in test [10], in [11] and in test [12] was inactive. For the same compound, the outcome in test [13], in [14], in test [15], in test [20], in test [16] and in test [17] was inactive. For the same compound, the outcome in test [18] was inactive.

Turning to `O=C(Cc1ccccc1)c1ccccc1`, the result in [19] and in [9] was inactive.

As for `N#CCCO`, the result in test [1] was inactive.

Regarding `O=S(=O)(c1ccc(Cl)cc1)c1ccc(Cl)cc1`, the compound was classed as inactive in [1], in [2], in test [3], in test [4], in [5] and in test [6]. For the same compound, the outcome in test [7], in [8], in test [9], in test [10], in [11] and in [12] was inactive. The outcome in test [13], in test [14], in test [15], in [20], in test [16] and in [17] was inactive. The result in test [18] was inactive.

For the compound `CC(=O)c1cc(C(C)(C)C)cc2c1CCC2(C)C`, the AC50 in [19] was 0.446 µM (active). Also, the call in test [9] was inactive.

As for `O=CC=O`, the compound was called inactive in test [1].

With `CCN1CCC2(CC1)COc1cc3c(cc12)N(C(=O)c1ccc(-c2ccc(-c4nnc(C)o4)cc2C)cc1)CC3`, the compound was classed as inactive in test [19], in [9], in test [11] and in [17]. The concentration at half-maximal activity (AC50) in [2] is 28 µM (active); in test [3], 13.8 µM (active); in test [4], 14 µM (active); in [5], 26 µM (active); in test [6], 13 µM (active); in [7], 18.4 µM (active). Moreover, the AC50 is 32.3 µM (active) in test [8]; 6.23 µM (active) in test [10]; 6.51 µM (active) in test [12]; 12 µM (active) in [13]; 23.1 µM (active) in test [14]; 12.9 µM (active) in test [15]. Also, the AC50 in test [16] was 18.7 µM (active); in [18], 10.5 µM (active).

As for `O=C(O)Cc1ccccc1`, the result in [19] and in test [9] was inactive.
